The results in this text go back to ChEMBL document CHEMBL3988442, “University of Dundee, Small-Polar-MMV Screening Library” (2021).

The test addresses T1, Methionyl-tRNA synthetase, putative (Leishmania donovani (strain BPK282A1)) (UniProt E9BF75).
T1 sequence (whole entry): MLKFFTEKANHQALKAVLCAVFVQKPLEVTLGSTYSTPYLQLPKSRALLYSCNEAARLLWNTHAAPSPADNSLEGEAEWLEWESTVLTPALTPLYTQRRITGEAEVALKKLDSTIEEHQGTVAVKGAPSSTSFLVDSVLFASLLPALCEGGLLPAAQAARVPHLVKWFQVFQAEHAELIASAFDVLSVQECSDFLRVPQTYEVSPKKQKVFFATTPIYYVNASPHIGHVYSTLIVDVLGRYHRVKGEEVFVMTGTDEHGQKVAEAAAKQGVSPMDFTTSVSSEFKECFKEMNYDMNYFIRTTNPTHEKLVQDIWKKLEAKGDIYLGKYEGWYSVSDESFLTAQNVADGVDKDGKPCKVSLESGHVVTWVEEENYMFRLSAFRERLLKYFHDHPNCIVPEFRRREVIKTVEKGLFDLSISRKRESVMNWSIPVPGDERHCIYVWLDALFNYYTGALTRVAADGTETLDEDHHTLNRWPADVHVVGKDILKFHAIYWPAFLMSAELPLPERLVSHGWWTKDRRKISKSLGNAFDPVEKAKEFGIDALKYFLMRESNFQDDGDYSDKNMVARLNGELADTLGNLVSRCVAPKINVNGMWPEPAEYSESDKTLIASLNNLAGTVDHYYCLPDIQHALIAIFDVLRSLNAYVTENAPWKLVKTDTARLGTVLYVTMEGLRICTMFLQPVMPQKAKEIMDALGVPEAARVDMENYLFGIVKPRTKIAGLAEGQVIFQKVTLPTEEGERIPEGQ
Description: Leishmania donovani Methionine tRNA synthetase (LdMetRS):v7. Dose response assay. The settings on record: MAX_EFFECT 5.420560748. The arrangement: conc 80 nM, time 150 minutes. It is filed as functional.
With `COc1ccccc1NC(=O)Nc1nn(C)c2ccccc12`, the PXC50 is < 4.

Regarding `COc1ccccc1NC(=O)Nc1cc(C(N)=O)ccc1OC`, the PXC50 was < 4.

Consider `OCCNc1nccc(Nc2ccc(F)c(F)c2)n1`, for which the PXC50 is < 4.
